Screening data (PubChem)
Shown are actives, neighbours in structure and some others; about 6.6% of the full set was active somewhere.
KB-3-1 tox – kills parental KB-3-1 adenocarcinoma cells | KB-3-1 viability, CellTiter-Glo ATP luminescence, 72 h | Potency, µM (top dose mostly 46.1 µM), most hits filed as cytotoxic | hit rate 1.4% among 400,000; also: % is scaled to controls: 0 for no effect and ±100 for the full control effect; nearly all actives have a fitted effect of over 60% in size
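KB-3-1 cells, DMEM (no phenol red) + 10% FBS; compound by pin transfer, 72 h, 37 °C. Readout: CellTiter-Glo luminescence after 10 min. Data normalized, curve-fitted.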
HT1080NT lethal – kills 2HG-producing HT-1080-NT fibrosarcoma cells | hit rate 1.6% among 360,000 | AID 686970 | HT-1080-NT fibrosarcoma viability, CellTiter-Glo ATP luminescence, 48 h | Potency, µM (top dose mostly 46.1 µM), inactives show at the highest dose activity, negative = less viability, hits mostly cytotoxic;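 also: NT is the 2HG producing partner of a matched IDH1 knockdown line; 0% = DMSO-treated cells and -100% = media-only wells without cells; nearly all actives have a fitted effect of over 55% in size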
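A 48-hour cytotoxicity screen used HT-1080-NT cells plated 2 hours before compound delivery. ATP-based CellTiter-Glo luminescence measured viability, normalized to DMSO and no-cell controls.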
TGFb SMAD3 inh – TGF-b pathway inhibition. HepG2 CAGA-GFP TGF-b/SMAD3 reporter, GFP fluorescence, 18 h; TGF-beta stimulated, 500 pg/mL final. Potency, µM (doses to about 46.1 µM), inactives show at the highest dose activity, negative = inhibition, most hits filed as inhibitors. hit rate 1.2% among 410,000. AID 588855; also: % is scaled to controls: 0 for no effect and ±100 for the full control effect; nearly all actives have a fitted effect of over 65% in size
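Read-out: total well GFP (ex488/em500-530) summed from mean per-cell fluorescence. Cells: HEPG2 CAGA-GFP, 1% FBS DMEM, 18 h at 37 degrees C with 500 pg/mL final TGF-beta. Unstimulated wells served as the full-inhibition control; stimulated DMSO wells = 0%.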
HT1080 IDH1KD tx – toxicity to HT-1080 IDH1 knockdown cells (counter line) | HT-1080 IDH1 knockdown viability, ATP luminescence, 48 h | Potency, µM (series often up to 46.1 µM), for the others: at the top dose activity, negative = toxicity, most hits filed as cytotoxic | hit rate 2% among 360,000;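 also: 0% = DMSO wells and -100% = cell-free medium wells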
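Luminescent ATP read-out (CellTiter-Glo, 10 min at room temperature) after 48 h compound exposure at 37 °C gave viability of IDH1-knockdown HT-1080 cells. Activity was normalised to DMSO and cell-free wells, then fitted as concentration-response curves.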
HepG2 tox – counter-screen for TGF-b inhibitors: cytotoxicity in HepG2 cells; AID 588856; hit rate 0.76% among 410,000; Potency, µM (titrated, usually from 46.1 µM), for the others: at the top dose activity change, negative = cytotoxicity, hits mostly cytotoxic; HepG2 CAGA-GFP viability, ATP luminescence, 18 h
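CellTiter-Glo luminescence gave cytotoxicity after 18 hours at 37 degrees C. The cells were HepG2 CAGA-GFP in 1% FBS DMEM, stimulated with 500 pg/mL TGF-beta after compound addition. %Activity was normalised to no-cell wells (complete cell-killing) and DMSO (no toxicity), and curves were fitted and classified.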
KB-V1 MDR tox – kills drug-selected multidrug resistant KB-V1 cells; KB-V1 MDR cells viability, CellTiter-Glo, 72 h; Potency, µM (highest dose often 46.1 µM), most hits filed as cytotoxic; hit rate 3.4% among 400,000; also: % is scaled to controls: 0 for no effect and ±100 for the full control effect; nearly all actives have a fitted effect of over 60% in size
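Cytotoxicity toward P-gp-expressing KB-V1 cells was determined as loss of CellTiter-Glo luminescence after 72 h at 37 degrees C. Compounds were tested in quantitative HTS format across a concentration range, with curves fitted to normalized data.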
The depositor's hits bear a star; i = inactive; u = inconclusive; x = no result shown; ! = not confirmed by another sample; [ ] = dose if it differs, or a comment. Calls follow the shape of the dose curve; as a rule, active = well fitted curve in the direction sought with a large enough effect; inconclusive = small, poorly fitted or top-dose-only effect, or another doubt; inactive = no such curve, though single readings can be large; an effect the other way counts as inactive or inconclusive. Potency is read from the fitted curve at half-maximal effect.

SMILES | KB-3-1 tox | HT1080NT lethal | TGFb SMAD3 inh | HT1080 IDH1KD tx | HepG2 tox | KB-V1 MDR tox
O=c1c2ccccc2nc(/C=C/c2ccccc2F)n1-c1cccc(O)c1 | x | x | -10% | x | -10% | x
S=c1[nH]nc(-c2ccn[nH]2)n1-c1ccccc1Cl | i | 17% | 79% | 8% | -10% | u
CCOc1ccc(CNC(=O)CCn2c(=O)oc3ccccc32)cc1 | i | -1% | 25% | 5% | 0% | 23µM*
C[C@H](CO)N1C[C@H](C)[C@H](CN(C)S(=O)(=O)c2ccc(Cl)cc2)OCc2ccccc2-c2c(n(C)c3ccccc23)C1=O | u | u | u | u | -19% | u
O=C1CC(c2ccccc2Br)c2c(c3ccccc3oc2=O)O1 (stereo unspecified) | i | x | 20% | x | 1% | i
CCOc1cc2c(cc1OCC)-n1cccc1C(c1ccccc1OC)NC2 (stereo unspecified) | i | -19% | 0% | -16% | -11% | u
CC(C)N(C(=O)CCl)c1ccccc1 | u | 3.7µM* | 11% | u | -12% | u
CCOC(=O)CCCc1cc[c]([Sb](=[O])([OH])[OH])cc1 | i | x | u | x | -8% | i
CCN(CC)S(=O)(=O)c1cc(NC(=O)C(C)N2CC=C(c3ccccc3)CC2)ccc1C (stereo unspecified) | 21µM* | -1% | -25% | -17% | 17% | 16µM*
CC(C)(C)n1ncc2c(=O)n(Cc3cccc(Cn4cnc5c(cnn5C(C)(C)C)c4=O)c3F)cnc21 | u | x | u | x | -30% | u
Clc1ccccc1CNC1CN2CCC1CC2 (stereo unspecified) | i | -2% | 8% | 7% | -14% | i
O=c1[nH]c2ccccc2n1C1CCN(C(c2cccs2)c2nnnn2Cc2ccccc2)CC1 (stereo unspecified) | u | 18µM* | u | 16µM* | -31% | 15µM*
O=P(O)(O)Cc1c(Cl)cccc1Cl | i | 21% | 16% | u | -11% | i
COCCNC(=O)c1c(N)n(CCC(C)C)c2nc3ccccc3nc12 | i | -3% | u | -2% | -77% | 16µM*
CN(C)c1ccccc1 | i | 11% | -13% | -5% | -20% | i
CCOC(=O)[C@]12Cc3cc(OC)ccc3[C@H]1N(C)C(=O)c1cc(OC)ccc12 | 3.7µM* | u | x | u | x | u
CN(C)C(Cc1ccccc1)C(=O)c1ccccc1 (stereo unspecified) | i | -1% | -13% | -1% | -9% | i
Cc1cc(OCC(=O)N2CCN(CCc3ccncc3)CC2)cc(C)c1Cl | i | x | -11% | x | -36% | i
Cc1cc(N2CCCCC2)nc2ccc(NC(=O)/C=C/c3ccc(OC(C)C)cc3)cc12 | i | x | u | x | -23% | i
COc1ccc(CNCCc2c[nH]c3ccccc23)c(OC)c1OC | i | -2% | -1% | u | -37% | i
CCN(CC)c1ccc(C=C2C(=O)NC(=S)NC2=O)cc1 | u | u | 18µM* | u | 16µM* | u
Cn1c(O)c(/C=N/Nc2ccccc2)c(=O)n(C)c1=O | i | 8.2µM* | 4% | 7.3µM* | 1% | i
COc1ccccc1CNC(=O)C(NS(=O)(=O)c1ccc2c(c1)oc(=O)n2C)C(C)C (stereo unspecified) | i | 10% | 36% | 9% | 39% | i
CN(C)CCCN1c2ccccc2Sc2ccc(Cl)cc21 | u | 15µM*! | u | u | 18µM*! | 13µM*!
CNc1ccc2nc3ccccc3[n+](C)c2c1 | i | 21µM* | -8% | 15µM* | -1% | u
SMILES | KB-3-1 tox | HT1080NT lethal | TGFb SMAD3 inh | HT1080 IDH1KD tx | HepG2 tox | KB-V1 MDR tox
Cc1ccccc1OCC(=O)N1CCN(CCc2ccccn2)CC1 | u | x | -12% | x | 0% | i
COc1ccc(C(=O)NCCn2cc(SCc3ccc(C(F)(F)F)cc3)c3ccccc32)cc1OC | i | x | 7.1µM* | x | -16% | i
O=P(O)(O)Cc1ccccc1OP(=O)(c1ccccc1)c1ccccc1 | i | 1% | -11% | 1% | 1% | 23µM*
C[C@]12CCC3=C4CCC(=O)C=C4CC[C@H]3C1CC[C@@H]2O (stereo partly specified) | 10µM* | -20% | -31% | -12% | -7% | 3.7µM*
N#CC1=C(N)C(C#N)(C#N)C(c2ccncc2)C2CN(C(=O)OCc3ccccc3)CC=C12 (stereo unspecified) | u | u | u | 21µM* | -45% | u
CCCCCCCn1c(=O)c(C(=O)Nc2cnccn2)c(O)c2ccccc21 | 3.3µM* | -28% | -21% | u | 4% | 2.6µM*
COC(=O)C1CN(C#N)N(c2ccc(Cl)cc2)C12c1ccccc1-c1ccccc12 (stereo unspecified) | 5.2µM* | 3.3µM* | 5µM* | 3.7µM* | 3.5µM* | 12µM*
O=C(CSc1nc2ccccc2c(=O)n1-c1ccc(Cl)c(Cl)c1)Nc1ccc2c(c1)CCC2 | i | 9% | u | 7% | -4% | i
COc1cccc(NC(=O)N2CCc3nc(Nc4ccc(C(C)C)cc4)ncc3C2)c1 | i | u | u | -10% | -21% | i
O=C1NC(=O)N(c2ccccc2)C(=O)/C1=C/C=C/c1ccco1 | u | 18µM* | u | u | -98% | u
CCN1/C(=C/C=C/C2=[N+](CC)c3ccccc3C2(C)C)C(C)(C)c2ccccc21 | 0.0065µM* | 9.2µM* | u | 10µM* | -79% | 8.2µM*
Cc1cccc(OP(=O)(Nc2ccc(F)cc2)Oc2cccc(C)c2)c1 | u | 23µM* | u | u | -84% | u
O=c1[nH]c2ccccc2n1C1CCN(C(c2ccccc2OC(F)(F)F)c2nnnn2Cc2ccccc2)CC1 (stereo unspecified) | u | 26µM* | 11µM* | u | -39% | u
CCCCCn1c(=O)c(C(=O)Nc2nc(CC(=O)OCC)cs2)c(O)c2ccccc21 | i | 11% | 1% | 8% | 10% | 6.5µM*
